Source: PubChem BioAssay
Hits are enriched below; roughly 13% of the tested compounds scored in any of these assays.
CHX counter – Cycloheximide Counterscreen for Small Molecule Inhibitors of Shiga Toxin. cell reporter, cycloheximide protein synthesis inhibition counterscreen. max response, %. 300,000 compounds, 12% hits. AID 2314, 2010; in the data active means max response mostly above about 13%, no sharp cut-off; inactive means mostly below about 14%; further: read at 38.3 µM for the half of the compounds with a filed dose; 0% is about no effect
Shiga toxin inh – A qHTS for Small Molecule Inhibitors of Shiga Toxin. Vero cells, Shiga toxin protein synthesis inhibition reporter. inhibition, % at 38.7 µM. 290,000 compounds, 9.2% hits; in the data active means inhibition mostly above about 28%, no sharp cut-off; inactive means mostly below about 43%; further: 0% is about no effect
LASV entry inh – qHTS for Inhibitors of binding or entry into cells for Lassa Virus | AID 540256, 2011 | Potency, µM (highest dose often 37.9 µM), inactives show at the highest dose activity change, negative = inhibition, hits mostly inhibitors | Lassa virus pseudotype entry inhibition, cell reporter | 300,000 compounds, 1.2% hits; calls by dose curve; tested in HEK293 cells; further: potency means the concentration at half of the fitted maximal effect; on the % scale 0 is the no-effect control and ±100 the full control effect; nearly all actives have a fitted effect of over 50% in size
HCV inh – qHTS Assay for Inhibitors of Hepatitis C Virus (HCV) | Huh7.5.1 HCVcc-Cre infection, luciferase reporter, 44 h | 340,000 compounds, 3.4% hits | Potency, µM (doses to about 41.8 µM), for the others: at the top dose activity change, negative = inhibition, actives largely listed as inhibitors | AID 651820, 2012; active means well fitted inhibition curve with a large enough effect; inconclusive means small, poorly fitted or top-dose-only effect, or another doubt; inactive means no such curve, though single readings can be large or run the other way; further: potency means the concentration at half of the fitted maximal effect; on the % scale 0 is the no-effect control and ±100 the full control effect
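Reporter virus HCVcc-Cre (~0.5 moi) infects cells exposed to compound; seeding density 1,000 cells/well with 4 h settling beforehand. Luminescence, 15 sec read, taken 44 h post-infection following a 15 min RT substrate incubation.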
Marburg entry inh – qHTS for inhibitors of binding or entry into cells for Marburg Virus; Marburg virus pseudotyped entry inhibition, cell reporter; Potency, µM (highest dose often 37.8 µM), for inactives: top-dose activity change, negative = inhibition, actives largely listed as inhibitors; 300,000 compounds, 1.8% hits; calls by dose curve; tested in HEK293 cells; further: potency means the concentration at half of the fitted maximal effect; on the % scale 0 is the no-effect control and ±100 the full control effect
FMDV inh – High Throughput Screening for Foot and Mouth Disease Virus Antivirals | FMDV antiviral cell-based qHTS | Potency, µM (doses to about 57.9 µM), for the others: at the highest dose activity change, negative = inhibition, usual class: inhibitors | 410,000 compounds, 1.2% hits | AID 1159524, 2015; calls by dose curve; tested in HEK293T cells; further: read-out not given here; potency means the concentration at half of the fitted maximal effect; on the % scale 0 is the no-effect control and ±100 the full control effect; nearly all actives have a fitted effect of over 45% in size
* hit, by the source's call; ? = inconclusive; / = not tested or not shown; ! = not active in a repeat; [ ] = dose if it differs, or a comment.

SMILES	CHX counter	Shiga toxin inh	LASV entry inh	HCV inh	Marburg entry inh	FMDV inh
N#Cc1cccc(-n2c(-c3ccccc3)nnc2-c2ccccc2)c1C#N	19*	24	-1%	3%	-13%	-3%
Nc1ncc([N+](=O)[O-])c(Oc2ccccc2F)n1	-2	-10	/	6%	/	?
O=C(O)C1CCCN1c1ncnc2c1oc1ccccc12 (configuration not stated)	43*	49*	7%	7%	0%	53%
Cc1ccc(NC(=O)c2nc[nH]c2C(=O)Nc2ccc(C)cc2)cc1	-3	-6	8%	9%	-3%	0%
CN(C)S(=O)(=O)c1ccc(NCC2COc3ccccc3O2)c([N+](=O)[O-])c1 (configuration not stated)	27*	49	-7%	-15%	?	-3%
Cc1ccccc1C1CCCN(C(=O)c2cc(COc3c(F)cccc3F)on2)C1 (configuration not stated)	2	5	/	-25%	/	-19%
O=[N+]([O-])c1ccc(-c2cn3nc(-c4ccccc4)c(-c4ccccc4)nc3n2)cc1	-3	-11	9%	-2%	2%[46.1 µM]	-11%
O=c1[nH][nH]cc1C=NCc1cccnc1	-7	24	/	7%	/	4%
CSc1ccc(/C=C/C(=O)OCC(=O)N(C)CCC#N)cc1	20*	31*	17%	7%	5%	9%
Cc1ccc(-c2nc(SCC(=O)Nc3cc(S(=O)(=O)N4CCCCC4)ccc3Cl)n[nH]2)cc1	17*	3	?	?	16µM*	-25%
N#Cc1c(NC(=O)c2nc3ncccn3n2)sc2c1CCCCC2	30*	58*	-30%	7%	?	0%
Cc1nc(N)c2c(Cc3cccc4ccccc34)nn(C(C)(C)C)c2n1	/	/	/	/	/	-26%
Cc1cc(C(=O)CN2C(=O)CCC2=O)c(C)n1Cc1ccccc1	30*	20	-20%	8%	-5%	?
COc1cc(CNc2ccc3[nH]c(=O)[nH]c3c2)ccc1OCc1ccc(F)cc1	31*	36*	/	?	/	-20%
Cc1ccccc1CS(=O)(=O)c1nnc([C@H](CC(C)C)NC(=O)OC(C)(C)C)o1	21	30	-2%	-24%	?	?
O=C1c2ccccc2-c2onc3ccc(NCc4ccco4)c1c23	13*	-7	-24%	10µM*	?	?
Cc1ccc(OCC(O)Cn2c3ccccc3c3ccccc32)cc1 (configuration not stated)	-4	21	?	?	-55%	/
COc1ccc(OCC(=O)N2CCN(c3nnc(-c4ccc(C)cc4)c4ccccc34)CC2)cc1	-2	23	?	8.9µM*	?	28µM*
CC(C)c1ccc(C2C3=C(CC(C)(C)CC3=O)NC3=C2C(=O)c2ccccc23)cc1 (configuration not stated)	-1	-19	?	11µM*	?	-1%
COc1ccccc1OC(=O)c1ccc(SC)cc1OC	14*	15	10µM*	?	?	42%
Cc1nnsc1-c1c(C(=O)N2CCOCC2)c(C)nn1-c1ccccc1	1	-10	3%	12%	?	-15%
O=C(CC(=O)c1ccccc1)CS(=O)(=O)c1ccccc1	/	/	?	3%	7%[46.1 µM]	0%
COc1ccc(OCc2cc(C(=O)N3CCCC(OC)C3)no2)c2ccccc12 (configuration not stated)	50*	92*	-8%	5%	-7%	54%
O=C(Cc1ccccc1)N(Cc1cccnc1)c1nc2ccc(Cl)cc2s1	/	/	-17%[46.1 µM]	/	/	-6%
Clc1ccc2c(N/N=C/c3cccnc3)ccnc2c1	17*	24	?	-21%	?	5%
SMILES	CHX counter	Shiga toxin inh	LASV entry inh	HCV inh	Marburg entry inh	FMDV inh
CCCCOc1ccc(C(=O)Nc2ccc3c(c2)CCCN3C(=O)c2cccs2)cc1	/	/	?	/	/	25µM*
CCOC(=O)c1ccc(CN(Cc2ccc(C)cc2)S(=O)(=O)c2ccc(NC(C)=O)cc2)cc1	/	/	?	/	/	0%
CCOC(=O)CC1COCCN1C(=O)c1ccc2oc(Cc3ccccc3)nc2c1 (configuration not stated)	48*	62*	-1%	20%	23%	63%
COc1ccc(/C=C2\SC(=O)N(CC(=O)NCCCn3ccnc3)C2=O)cc1	65*	19*	/	-2%	/	26%
Cc1ccc(-n2c(O)c(/C=N/n3cnnc3)c3ccccc3c2=O)cc1	-1	-25	-24%	1%	3%	-1%
CC1CCN(C(=O)CCCC(=O)N2CCC(C)CC2)CC1	19	24*	/	7%	/	1%
Clc1ccc(Br)cc1-c1nc(-c2ccncc2)no1	8	9	-14%	7%	-15%	34%
O=c1cc(CN2CCc3ccccc3C2)nc2sccn12	8	13	-4%[46.1 µM]	-8%	2%[46.1 µM]	-1%
CN(CCOC(=O)c1ccc2c(c1)OCCO2)Cc1ccccc1	41*	19*	-4%	-16%	7%[46.1 µM]	32%
Cc1ccc(-c2nn(-c3ccccc3)cc2NC(=O)c2ccccc2)cc1	19*	44*	12%	?	23%	14%
Cc1cc(C(=O)OCC(=O)c2ccccc2)c2ccccc2n1	-5	1	10%	-1%	13%[46.1 µM]	-23%
O=C(Nc1ccc(NC(=O)c2ccc(Br)cc2)c(Cl)c1)c1ccc(Br)cc1	/	/	7%[46.1 µM]	/	/	14%
COc1cccc(NC(=O)c2cnsn2)c1	44*	140*	?	9%	24%	33%
CN(C)Cc1c(O)ccc2occ(C(=O)c3ccccc3)c12	25*	65*	-6%	-5%	-20%	12%
Clc1ccc2c(N/N=C/c3ccc(Br)cc3)ccnc2c1	9	21	?	11µM*	3.3µM*	-33%
Cc1ccc(Nc2cc(C)nn2-c2nc(C)cc(=O)[nH]2)cc1	10	-16	1.6µM*	?	2.8µM*	3.5µM*
COc1ccc(OC(=O)c2cc3ccccc3o2)cc1	16	48	?	10%	22%	12%
COCCCNC(=O)c1ccccc1SC	1	-13	6%	20%	0%	-19%
CCCCC(=O)OCc1nc2ccccc2s1	28*	76	-1%	-6%	0%	65%
Cc1ccc(OCc2csc(N)n2)cc1	35*	83*	?	-11%	-3%	51%
CC(C)(/C=N/O)/[N+]([O-])=C/c1ccccc1	-1	4	0%	9%	0%[46.1 µM]	7%
COc1ccc(-n2c(O)c(Cc3ccccc3)c(=O)n3nc(-c4ccccc4)c(=O)cc23)cc1	11*	13	?	16%	13%	5%
COc1ccc(NC(=O)c2ccc(COc3ccccc3OC)o2)cc1OC	3	6	-6%[46.1 µM]	-29%	2%[46.1 µM]	?
COc1ccc(S(=O)(=O)N2CCCCCC2)cc1C(=O)N(C)Cc1c(F)cccc1Cl	/	/	/	-3%	/	23%
COc1ccc(CCNC(=O)COc2ccc(S(=O)(=O)N3CCCC3)cc2)cc1	-2	6	?	2%	?	-2%
Cc1ccc(-c2csc(CC(N)=O)n2)cc1	31*	66*	23%[46.1 µM]	25%	?	32%
O=C1C(Cl)=C(NCc2ccco2)C(=O)c2ccccc21	/	/	-10%[46.1 µM]	8.9µM*	?	-18%
